From PubChem BioAssay AID602179 (National Center for Advancing Translational Sciences (NCATS), 2012) come the findings set out here.

Each structure is given as a SMILES string. In all, about 390,000 compounds went through this assay and about 360 (0.092%) were called active. A call without a number means that no potency is given here. Calls follow the shape of the dose curve; as a rule, active = well fitted inhibition curve with a large enough effect; inconclusive = small, poorly fitted or top-dose-only effect; inactive = no such curve, though single readings can be large or run the other way. Only a selection was taken, and actives are over-represented in it overall.
Potency is read from the fitted curve at half-maximal effect.

Isocitrate dehydrogenase [NADP] cytoplasmic (Homo sapiens), sequence (O75874 whole entry R132H, stated change not applied): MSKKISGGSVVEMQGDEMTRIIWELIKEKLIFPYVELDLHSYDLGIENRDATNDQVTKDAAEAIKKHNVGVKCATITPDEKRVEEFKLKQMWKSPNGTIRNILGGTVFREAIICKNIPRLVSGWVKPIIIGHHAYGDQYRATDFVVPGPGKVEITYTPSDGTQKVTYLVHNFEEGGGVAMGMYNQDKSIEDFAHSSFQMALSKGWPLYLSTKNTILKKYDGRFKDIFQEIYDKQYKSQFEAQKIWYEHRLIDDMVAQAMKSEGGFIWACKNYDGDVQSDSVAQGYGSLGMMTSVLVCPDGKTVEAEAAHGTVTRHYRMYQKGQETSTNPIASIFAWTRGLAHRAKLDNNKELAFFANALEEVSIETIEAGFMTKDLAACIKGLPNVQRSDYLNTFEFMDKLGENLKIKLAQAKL

In the test the target is Isocitrate dehydrogenase [NADP] cytoplasmic (Homo sapiens) (UniProt O75874). Kind of test: qHTS for Inhibitors of mutant isocitrate dehydrogenase 1 (IDH1): qHTS. Also: nearly all actives have a fitted effect of over 65% in size. The conditions noted are these: IDH1-R132H enzyme, NADPH consumption, diaphorase/resazurin fluorescence; series mostly up to 76.6 µM. In a few lines:
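IDH1-R132H (0.5 ug/mL dispensed) in pH 7.5 Tris buffer was preincubated 30 min with compound, then given a substrate mix of 0.016 mM NADPH and 2 mM alpha-KG for 80 min at room temperature; remaining NADPH was read by diaphorase/resazurin fluorescence.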
As to `CC1CCCCN1S(=O)(=O)c1ccc(F)c(C(=O)Nc2ccccc2C(F)(F)F)c1` (stereo unspecified), the Potency result is “inactive”.
As to `COc1cc(-c2c(-c3ccc4c(c3)OCO4)noc2C)ccc1F`, the Potency result is “inactive”.
Take `Cn1c(=O)nc2n(-c3ccc(Br)cc3)c3cccc(Cl)c3cc-2c1=O`: the Potency result was “inactive”.
For the molecule `COc1cccc(CNC(=O)C(NS(=O)(=O)c2ccc3nc(C)sc3c2)C(C)C)c1` (stereo unspecified), the Potency entry is “inactive”.
With `Cc1c(NC(=O)Cc2ccccc2)cccc1-c1nc2cccnc2s1`, the Potency entry is “inactive”.
The result for `Cc1ccc(Cl)cc1NC(=O)C(C)n1nnc2sc(-c3ccccc3)cc2c1=O` (stereo unspecified) reads “inactive”; that for `COc1ccc(Cl)cc1NC(=O)CCn1c(=O)c2cccn2c2ccccc21`, “inactive”; that for `COc1cc(OC)c(NC(=O)c2cc(S(=O)(=O)N3CCCC3)cn2C)cc1Cl`, “inactive”.
The result for `Cc1cc(N2CCN(c3cccc(C(F)(F)F)c3)CC2)n2nc(-c3ccccc3)nc2n1` reads “inactive”; that for `COc1cc(NC(=O)CSc2nc3nc(C)c(Cc4ccc(C)cc4)c(C)n3n2)cc(OC)c1OC`, “inactive”.
The result for `CCc1ccc(CNC(=O)c2cc3c(=O)n(CC)c4ccccc4c3s2)cc1` reads “inactive”; that for `O=C(Cn1c(=O)n(-c2ccc(F)cc2)c(=O)c2sc3ccccc3c21)NC1CCCC1`, “inactive”; that for `O=C(NCC(c1cccnc1)N1CCc2ccccc21)c1cccc(C(F)(F)F)c1` (stereo unspecified), “inactive”.
Turning to `COc1ccc(S(=O)(=O)c2c(Nc3ccc(C)cc3)sc(C(=O)c3ccc(C)cc3)c2N)cc1`, the Potency entry is “inactive”.
As to `O=C(NCc1ccccc1)c1ccc2c(c1)nc1n2CCCCC1`, the Potency result is “inactive”.
Consider `CCCN1CCN(CCCNC(=O)c2ccc3nc(Cc4ccccc4)oc3c2)CC1`, for which the Potency result was “inactive”.
On to `CCCc1nc2c(c(=O)c3ccccc3n2C)c(=O)n1C1CCCCCC1`, for which the Potency was 46.5 µM (active).
Take `CCOc1cc(-c2nnc(SCC(=O)NC3CCCC3)nc2-c2ccc(OC)c(OCC)c2)ccc1OC`: the Potency result is “inactive”.
Consider `CCOc1cc(C2C(C(=O)OC)=C(C)NC3=C2C(=O)c2ccccc23)ccc1O` (stereo unspecified), for which the Potency result is “inactive”.
Turning to `O=C1Cc2cc(S(=O)(=O)Nc3ccc(OC(F)(F)F)cc3)cc3c2N1CCC3`, the Potency entry was “inactive”.
Turning to `COC(=O)c1cc(NC(=O)c2cnc(SC)nc2-c2ccccc2)cc(C(=O)OC)c1`, the Potency entry is “inactive”.
`COC(=O)c1cc(S(=O)(=O)N2CCN(c3cc(Cl)ccc3C)CC2)c[nH]1`: the Potency result was “inactive”.
On to `CCCN1C(=O)C(Cc2nc3ccccc3c(=O)n2-c2ccccc2)c2cc(C)ccc21` (stereo unspecified), for which the Potency entry was “inactive”.
In the case of `COCCNC(=O)c1ccc2c(c1)N(Cc1cccc(Cl)c1)C(=O)c1ccccc1S2(=O)=O` it was “inactive”; in that of `COc1ccc(CN(C(=O)CSc2nnc(-c3ccc(OC)c(OC)c3)o2)c2ccc(F)cc2)cc1`, “inactive”.
Regarding `Cc1ccc(CSc2nc3cccnc3n2Cc2ccc(C(=O)NC3CC3)cc2)cc1`, the Potency result is “inactive”.
